Screening data: PubChem BioAssay, National Center for Advancing Translational Sciences (NCATS)
Methyltransferases: Primary Screen for Target Class Profiling of Small Molecule Inhibitors of Methyltransferases; purified enzyme, MTase-Glo SAH luminescence; hits give low values; calls only at 40 µM; 25,000 tested, 3.9% active; AID 1745853, 2022; call rule not given here
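Each enzyme was reacted with SAM and its substrate, with compounds tested once at 40 uM; SAH formed was read by MTase-Glo luminescence.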
Active calls of the source: *; i = inactive; + = active, no number; ! = repeats disagree. This is one part of a sample in which hits are shown more often than they occur. % is scaled to controls: 0 for no effect and ±100 for the full control effect.

SMILES	Methyltransferases
CCCC1(CCC)CCC2(CCN(CCCN(CC)CC)C2)CC1	+
CC(C)C1=CC2=CCC3[C@](C)(CCC[C@@]3(C)C(=O)O)C2CC1O (some centres not stated)	i
CC1CCN(CCCNC(=O)CCc2nnc3n(Cc4ccc(F)cc4)c(=O)c4ccccc4n23)CC1	+
COc1ccc(CN2C(=O)c3ccc(-c4ccco4)n3CC2(C)C(=O)NC2CCCCC2)c(OC)c1OC (configuration not stated)	i
COc1cc(/C=C/C(=O)O[C@H]2[C@@H]3C=CO[C@@H](O[C@@H]4O[C@H](CO)[C@@H](O)[C@H](O)[C@H]4O)[C@@H]3[C@@]3(CO)O[C@@H]23)ccc1O	+
Cc1ccc(N2CCN(S(=O)(=O)c3ccc4c(c3)n(C)c(=O)n4C)CC2)c(C)c1	i
S=c1ssc2c1CCC2	+
Cc1ccc(CNC(=O)C2(C)Cn3nc(C(=O)NC4CCCC4)cc3C(=O)N2C)cc1 (configuration not stated)	i
COc1cc(C(=O)N[C@@H]2[C@@H](c3ccccc3)[C@@H](CO)N3CCCC[C@H]23)cc(OC)c1OC	i
CN(C)C[C@H]1C[C@@H](CO)CN(C(=O)c2csc(Cc3ccccc3)n2)C1	i
CCCC1c2cccn2CCN1C(=O)Nc1ccc(C)cc1 (configuration not stated)	i
Cc1[nH]c(=O)c(C#N)cc1-c1ccncc1	i
NC[C@H](O)c1ccc(O)c(O)c1	+
CCN1C(=O)c2cc(C(=O)NCc3cccc(Br)c3)nn2CC1(C)C(=O)NC1CCCC1 (configuration not stated)	i
O=C(CSc1nnc2n(CCc3ccccc3)c(=O)c3ccccc3n12)Nc1ccc(F)cc1	i
CCC(C(=O)NCCc1ccccc1)n1ccc2cc(S(=O)(=O)N3CCCCC3)ccc21 (configuration not stated)	i
CC(C)CCN1C(=O)c2ccc(-c3ccco3)n2CC1(C)C(=O)NC1CCCCCCC1 (configuration not stated)	i
CC(C)n1nc(-c2ccc(NC(=O)Nc3cccc(C(F)(F)F)c3)cc2)c2c(N)ncnc21	+
COCc1nc(-c2ccc(OC3CN(C(=O)NCc4ccc(OC)cc4)C3)cc2)no1	i
CCc1cccc(NC(=O)Cn2nc3n(C(C)C)c(=O)c4ccc(C(=O)NC(C)CC)cc4n3c2=O)c1 (configuration not stated)	i
O=C(c1ccccc1F)N1CCn2ncc(C(=O)N3CCOCC3)c2C1	i
COc1ccc(OC)c2c1cc1n2CC(C)(C(=O)NC2CCCC2)N(Cc2ccccc2)C1=O (configuration not stated)	i
Cc1cc(Cl)ccc1N1C(=O)c2cc(C(C)(C)C)nn2CC1(C)C(=O)NCc1ccccc1 (configuration not stated)	i
Cc1ccc(Cl)cc1NC(=O)Cn1nc2n(CCC(C)C)c(=O)c3ccccc3n2c1=O	i
COc1ccc(OC)c(CCNC(=O)CCc2nnc3n(CC(C)C)c(=O)c4ccccc4n23)c1	i
SMILES	Methyltransferases
OC[C@H]1O[C@@H](n2cnc3cncnc32)[C@H](O)[C@@H]1O	+
CC(C)CNC(=O)c1ccc2c(=O)n(Cc3ccccc3)c3nn(CC(=O)NC(C)C)c(=O)n3c2c1	i
CCc1cc2c(cc3n2CC(C)(C(=O)NC2CCCCCC2)N(CCCc2ccccc2)C3=O)s1 (configuration not stated)	i
CSc1ccc(CN2C(=O)c3cc4ccccc4n3CC2(C)C(=O)NCc2ccccc2)cc1 (configuration not stated)	i
Cc1cc2c(cc1S(=O)(=O)Nc1ccccc1)n(C)c(=O)n2C	i
CC(C)CCN1C(=O)c2cc3sccc3n2CC1(C)C(=O)NC1CCCCCC1 (configuration not stated)	i
COC(=O)c1cc2n(n1)CC(C)(C(=O)NC1CCCCC1)N(c1ccc(Cl)cc1)C2=O (configuration not stated)	i
Cc1ccc(CNC(=O)c2cc3n(n2)CC(C)(C(=O)NCc2ccccc2)N(C)C3=O)o1 (configuration not stated)	i
CCc1cccc(NC(=O)Cn2nc3n(C)c(=O)c4ccc(C(=O)NC5CCCC5)cc4n3c2=O)c1	i
CCCN(CCC)CCCN1C(=O)c2cc3sccc3n2CC1(C)C(=O)NC1CCCCCC1 (configuration not stated)	i
COc1ccc(-c2nn3c(SCC(=O)Nc4cc(Cl)ccc4OC)nnc3[nH]c2=O)cc1	i
CSc1cccc(N2C(=O)c3cc(C(C)(C)C)nn3CC2(C)C(=O)NCc2ccccc2)c1 (configuration not stated)	i
COc1ccc(OC)c(N2C(=O)c3cc4occc4n3CC2(C)C(=O)NC2CCCCCC2)c1 (configuration not stated)	i
COc1cccc(CNC(=O)Nc2cccc(-c3ccc(N4CCCCC4)nn3)c2)c1	i
CCOc1ccc(CN2C(=O)c3c(C(=O)OC)ncn3CC2(C)C(=O)NC2CCCCCC2)cc1 (configuration not stated)	i
COc1cccc(CN2C(=O)c3cc4sccc4n3CC2(C)C(=O)NC2CCC(C)CC2)c1OC (configuration not stated)	i
Cc1ccc(CNC(=O)c2ccc3c(=O)nc4c(-c5ccc(C)cc5)n[nH]n4c3c2)cc1	i
Cc1[nH]c2ccccc2c1C(=O)Cn1nc2n(Cc3ccccc3)c(=O)c3ccccc3n2c1=O	i
Cn1c(=O)c2ccc(C(=O)NC3CCCCC3)cc2n2c(=O)n(Cc3ccc(Cl)cc3)nc12	i
Cc1ccccc1CN1C(=O)c2cc3ccccc3n2CC1(C)C(=O)NCCC(C)C (configuration not stated)	i
CC[C@H]1CN(c2nc(N)c(C(N)=O)nc2Cl)CCN1C1CCN(Cc2ccc(Cl)cc2)CC1	+
C#CCNCc1cc2cc(OCc3ccccc3)ccc2[nH]1	i
Cc1nc(Nc2ncc(C(=O)Nc3c(C)cccc3Cl)s2)cc(N2CCN(CCO)CC2)n1	+
Cc1ccc(NC(=O)Cn2nc3n(CCC(C)C)c(=O)c4ccccc4n3c2=O)c(Cl)c1	i
O=C(C1CCCC1)N1CC2(CCN(Cc3cccnc3)CC2)Cc2ccccc21	i
SMILES	Methyltransferases
CCN(CC)Cc1ccc2cc(COC(=O)Nc3ccc(C(=O)NO)cc3)ccc2c1	+!
CC/C=C/C(O)C(O)C1=C(C)C(=O)C2(O1)C(=O)NC(OC)(C(=O)c1ccccc1)C2O (configuration not stated)	i
O=C(CCc1nnc2n(Cc3ccc(Cl)cc3)c(=O)c3ccccc3n12)Nc1ccc(F)c(F)c1	i
O=C(CCc1nnc2n(Cc3ccccc3Cl)c(=O)c3ccccc3n12)N1CCN(c2ccc(F)cc2)CC1	i
COc1ccc(OC)c(S(=O)(=O)N2CCC[C@H](n3c(=O)n(C)c4cccnc43)C2)c1	i
COc1ccc(OC)c(CCN2C(=O)c3cc4sccc4n3CC2(C)C(=O)NC2CCCC2)c1 (configuration not stated)	i
